The record followed here is PubChem BioAssay (Tox21).

Assay [1] is described as follows: qHTS assay to identify small molecule agonists of the vitamin D receptor (VDR) signaling pathway - cell viability counter screen (AID 743224). Note: nearly all actives have a fitted effect of over 50% in size. Note: potency is the fitted concentration of half-maximal effect. The method, boiled down: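 Counter screen for cytotoxicity: VDR-bla cells at 2,000 cells/well, 16 h compound exposure, then CellTiter-Glo luminescence after the beta-lactamase measurement.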
A short description of assay [2]: qHTS assay to identify small molecule agonists of the NFkB signaling pathway (AID 1159509; active = well fitted curve in the direction sought with a large enough effect in the signal ratio in the repeat runs, not every such curve was filed as active; the % refers to the signal ratio; note: series mostly up to about 61 µM; % is set by controls: 0 for no effect and ±100 for the full control effect). In outline: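 Beta-lactamase reporter assay run in quantitative high-throughput format on an NF-kB-responsive ME-180 line, with 5 hr compound treatment and a FRET-based blue/green fluorescence readout.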
The nature of assay [3]: qHTS assay to identify small molecule agonists of the NFkB signaling pathway - cell viability counter screen (AID 1159515; calls by dose curve; note: series mostly up to about 61 µM; % is set by controls: 0 for no effect and ±100 for the full control effect; nearly all actives have a fitted effect of over 55% in size). In outline: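 Counter screen run alongside the NFkB-bla agonist assay: ME-180 reporter cells exposed to compounds for 5 hr, then lysed with CellTiter-Glo in the same wells. Luminescence, read after 30 min, reflects viable cells.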
The nature of assay [4]: qHTS assay to identify small molecule agonists of the endoplasmic reticulum stress response signaling pathway (AID 1159516; active = well fitted activation curve with a large enough effect in the signal ratio in the repeat runs, not every such curve was filed as active; the % refers to the signal ratio; note: % is set by controls: 0 for no effect and ±100 for the full control effect). The method, boiled down:
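For this screen, HeLa cells stably carrying beta-lactamase under the ER stress response element received test compounds, positive controls or DMSO for 5 hr at 37 C; B/G FRET substrate was then added and dual-wavelength emission recorded.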

Assay [5] can be described thus: qHTS assay to identify small molecule agonists of the endoplasmic reticulum stress response signaling pathway - cell viability counter screen (AID 1159517; calls by dose curve; note: series mostly up to about 61 µM; % is set by controls: 0 for no effect and ±100 for the full control effect; nearly all actives have a fitted effect of over 50% in size). The method, boiled down:
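Cytotoxicity of test compounds toward ESRE-bla HeLa cells was assessed after 5 hr exposure. The luminescent CellTiter-Glo signal was measured 30 min after reagent addition.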

Assay [6] in a line: qHTS assay to identify small molecule antagonists of the retinoid-related orphan receptor gamma (ROR-gamma) signaling pathway - cell viability counter screen (AID 1159520). Note: nearly all actives have a fitted effect of over 50% in size. Note: potency is the fitted concentration of half-maximal effect. In outline: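 Tet-on ROR gamma CHO cells (1,000/well) were plated 4 hr, given compounds in DMSO for 2 hr at 37 C, then induced with 1 uM final doxycycline for 16 hr. Viability was read as ATP by CellTiter-Glo luminescence after 30 min.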

Assay [7] concerns the target Nuclear receptor ROR-gamma (Homo sapiens) (UniProt P51449). Description: qHTS assay to identify small molecule antagonists of the retinoid-related orphan receptor gamma (ROR-gamma) signaling pathway (AID 1159521; note: nearly all actives have a fitted effect of over 50% in size; note: potency is the fitted concentration of half-maximal effect). The method, boiled down:
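Readout: ONE-Glo luciferase luminescence, 30 min at room temperature. System: Tet-on RORγ CHO, RORE-LUC. Sequence: compound 2 h, doxycycline 1 uM final, 16 h at 37 C.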

The nature of assay [8]: qHTS assay to identify small molecule agonists of the AP-1 signaling pathway - cell viability counter screen (AID 1159525; calls by dose curve; note: nearly all actives have a fitted effect of over 55% in size; note: potency is the fitted concentration of half-maximal effect). The method, boiled down: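 Each titration point was normalised to DMSO and tetra n-octyl ammonium bromide controls. The read was Cell Titer Glo luminescence after 30 min at RT, following 5 h compound exposure of ME-180 AP-1-bla cells at 37 °C.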
Assay [9] in a line: qHTS assay to identify small molecule agonists of the AP-1 signaling pathway (AID 1159526; calls by dose curve; note: % is set by controls: 0 for no effect and ±100 for the full control effect).
Assay [10] in a line: qHTS assay to identify small molecule agonists of the RXR signaling pathway - cell viability counter screen (AID 1159529). Note: nearly all actives have a fitted effect of over 50% in size. Note: potency is the fitted concentration of half-maximal effect. The method, boiled down: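 Tox21 10K compounds were tested for cytotoxicity against GeneBLAzer RXR-alpha HEK 293T cells grown in 2% charcoal-stripped FBS. Exposure lasted 16 hr at 37 C, 5% CO2; viability read by CellTiter-Glo luminescence.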
Assay [11] can be described thus: qHTS assay to identify small molecule antagonists of the retinoid acid receptor (RAR) signaling pathway - cell viability counter screen (AID 1159551). Note: nearly all actives have a fitted effect of over 35% in size. Note: potency is the fitted concentration of half-maximal effect. In outline: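 Measured by luminescent ATP detection, viability reflects C3RL4 cells treated 6 h at 37 C with test chemicals in the presence of 1 uM (final) retinol.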
Assay [12] is described as follows: qHTS assay to identify small molecule antagonists of the vitamin D receptor (VDR) signaling pathway - cell viability counter screen (AID 743225). In outline: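 Cytotoxicity toward the VDR-bla HEK 293T line was scored by ATP-based CellTiter-Glo luminescence, read in the wells already used for the beta-lactamase readout after 16 h compound treatment under 3 nM 1-alpha,25-dihydroxyvitamin D3 stimulation.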

Assay [13] in a line: qHTS assay to identify small molecule antagonists of the retinoic acid receptor (RAR) signaling pathway (AID 1159552; note: nearly all actives have a fitted effect of over 50% in size; note: potency is the fitted concentration of half-maximal effect). The method, boiled down:
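Overnight-plated C3RL4 reporter cells get compound, then retinol to 1 uM final; plates sit 6 hr at 37 C, 5% CO2. A luciferase reagent is added and light output recorded after 30 min at room temperature.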

Assay [14] is described as follows: qHTS assay to identify small molecule agonists of the retinoic acid receptor (RAR) signaling pathway (AID 1159553). Note: % is set by controls: 0 for no effect and ±100 for the full control effect. In outline:
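6 hr compound exposure (DMSO vehicle) of overnight-plated C3RL4 RARE-luc cells at 37 C; luminescence quantified after 30 min RT with luciferase reagent.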

Assay [15] addresses Retinoic acid receptor RXR-alpha (Homo sapiens) (UniProt P19793). Briefly: qHTS assay to identify small molecule agonists of the RXR signaling pathway (AID 1159527; calls by dose curve; note: nearly all actives have a fitted effect of over 35% in size; note: potency is the fitted concentration of half-maximal effect). The method, boiled down:
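Reporter activation is measured as beta-lactamase activity via FRET substrate cleavage (emission 460/530 nm) in HEK 293T cells expressing an RXR-alpha-driven bla construct, following 16 hr compound exposure at 37 C.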

Inconclusive results are not listed. A number with no mark means an inactive call. Active and inactive are the calls of the source. Unless noted, calls come from the whole dose curve; as a rule, active = well fitted curve in the direction sought with a large enough effect in the repeat runs; inconclusive = weak or mixed curves; inactive = no such curve, though single readings can be large; an effect the other way counts as inactive or inconclusive.

Sequence of Retinoic acid receptor RXR-alpha (Homo sapiens) (P19793 whole entry, looked up): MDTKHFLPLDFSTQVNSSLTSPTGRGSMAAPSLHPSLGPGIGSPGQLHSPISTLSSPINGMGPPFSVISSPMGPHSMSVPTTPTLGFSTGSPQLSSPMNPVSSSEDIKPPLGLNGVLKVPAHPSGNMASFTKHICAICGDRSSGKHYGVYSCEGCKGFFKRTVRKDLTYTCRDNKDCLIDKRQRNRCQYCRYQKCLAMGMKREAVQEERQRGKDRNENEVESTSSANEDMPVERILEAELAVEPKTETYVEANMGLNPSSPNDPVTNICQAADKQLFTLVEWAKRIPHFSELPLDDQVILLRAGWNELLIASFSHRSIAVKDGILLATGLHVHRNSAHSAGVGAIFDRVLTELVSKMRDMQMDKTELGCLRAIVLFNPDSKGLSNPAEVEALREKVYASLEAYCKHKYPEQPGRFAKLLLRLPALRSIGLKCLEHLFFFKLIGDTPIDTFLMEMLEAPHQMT

Regarding `O=S(=O)(O)C(F)(F)C(F)(F)C(F)(F)C(F)(F)C(F)(F)C(F)(F)F`, the Potency result in assay [1], in [5], in [6], in assay [7], in assay [8] and in assay [10] was “inactive” throughout. Besides, the Potency entry in [11] was “inactive”. The compound was called inactive in assay [2], in [3], in assay [4] and in assay [9].
Regarding `CCN(CC)C(=O)[C@@H]1C=C2c3cccc4[nH]cc(c34)C[C@H]2N(C)C1`, the Potency entry in [1], in [5], in assay [6], in assay [7], in [8] and in assay [10] was “inactive” throughout. The Potency result in assay [11], in assay [13] and in assay [14] was “inactive” in each case. The call in assay [12], in [2], in assay [3], in assay [4] and in [9] was inactive.
Take `CCCCP(CCCC)CCCC`: the Potency result in [1], in assay [5], in assay [6], in assay [7], in [8] and in assay [15] was “inactive” throughout. Also, the Potency result in assay [10] and in assay [11] was “inactive” in each case. In addition, the call in [12], in assay [2], in assay [3], in assay [4] and in assay [9] was inactive.
As for `Cc1ncc2n1-c1ccc(Cl)cc1C(c1ccccc1F)=NC2`, the Potency result in assay [1], in [5], in assay [6], in assay [7], in assay [15] and in assay [10] was “inactive” in each case. Further, the Potency entry in assay [11] was “inactive”. In addition, the compound was classed as inactive in [12], in assay [2], in assay [3], in assay [4] and in [9].
Regarding `CC(CC(C#N)(c1ccccc1)c1ccccc1)N(C)C` (stereo not drawn), the Potency result in assay [1], in assay [5], in assay [6], in assay [7], in [8] and in assay [15] was “inactive” in each case. The Potency entry in assay [10] and in [11] was “inactive” throughout. Also, the result in assay [12], in assay [2], in assay [3] and in assay [4] was inactive.
For the compound `O=C1c2ccccc2C(=O)c2ccccc21`, the Potency result in [1] and in assay [5] was “inactive” each time. In addition, the call in assay [12], in assay [2], in assay [3] and in assay [4] was inactive. Also, the activity, negative = cytotoxicity in assay [6] is -0.509% [at 19 µM]. Also, the activity change, negative = inhibition in [7] is 99.4% [at 19 µM]. Besides, the activation is 11.5% [at 15.8 µM] in assay [9] and 2.89% [at 15.8 µM] in assay [15]. The activity change, negative = cytotoxicity in assay [10] is 3.01% [at 15.8 µM]; in assay [11], 3.84% [at 19 µM].
Turning to `C=CCC1=C(C)[C@@H](OC(=O)[C@@H]2[C@@H](C=C(C)C)C2(C)C)CC1=O`, the Potency was 38.9 µM (active) in assay [1]; 54.5 µM (active) in [6]; 27.3 µM (active) in assay [7]; 49 µM (active) in assay [8]; 21.9 µM (active) in assay [10]; 54.5 µM (active) in assay [11]. Also, in assay [13], the Potency is 27.3 µM (active). For the same compound, the compound was called inactive in assay [2], in assay [3] and in [4]. In addition, the Potency entry in assay [5] and in [14] was “inactive” each time.
As to `CN(N=O)C(N)=O`, the Potency entry in assay [1], in assay [5], in assay [6], in assay [7], in assay [8] and in [15] was “inactive” in each case. Further, the Potency entry in assay [10] and in assay [11] was “inactive” each time. Also, the call in [12], in [2], in assay [3] and in assay [4] was inactive.
`CCC1(c2ccccc2)C(=O)N=C(O)NC1=O` (stereo not drawn): the Potency result in assay [1], in [5], in [6], in assay [7], in assay [10] and in assay [11] was “inactive” each time. Moreover, the call in [12], in assay [2], in [3], in assay [4] and in [9] was inactive. Besides, the Potency in assay [15] was 12 µM (active).
`BrCCCCCCBr`: the Potency result in assay [1], in assay [5], in [6], in assay [7], in assay [8] and in assay [10] was “inactive” throughout. The Potency entry in [11] and in assay [14] was “inactive” each time. Also, the outcome in [2], in assay [3] and in [4] was inactive.
Take `COC(=O)C(C)Oc1ccc(Oc2ccc(Cl)cc2Cl)cc1` (stereo not drawn): the Potency result in assay [1], in assay [5], in [6], in assay [7], in [8] and in assay [10] was “inactive” each time. The Potency entry in [11] was “inactive”. Besides, the compound was called inactive in [12], in assay [2], in [3], in [4] and in assay [9].
